Results: article PMC4336329 (PLoS ONE, 2015)
Among all 310,000 compounds or so, about 14,000 (4.5%) showed an effect of 50% or more. The effect is printed as a negative number. Only a selection was taken, and strong results are over-represented in it overall.

These compounds were tested against human ether-à-go-go-related gene (hERG) potassium channel (human, UniProt Q12809) (assay: primary screen, population patch clamp on CHO cells stably expressing hERG; higher = less effect of the substance).
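Further: peak tail current of the secondary pulse compared with the same well before compound.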

human ether-à-go-go-related gene (hERG) potassium channel, sequence (Q12809 whole entry, looked up): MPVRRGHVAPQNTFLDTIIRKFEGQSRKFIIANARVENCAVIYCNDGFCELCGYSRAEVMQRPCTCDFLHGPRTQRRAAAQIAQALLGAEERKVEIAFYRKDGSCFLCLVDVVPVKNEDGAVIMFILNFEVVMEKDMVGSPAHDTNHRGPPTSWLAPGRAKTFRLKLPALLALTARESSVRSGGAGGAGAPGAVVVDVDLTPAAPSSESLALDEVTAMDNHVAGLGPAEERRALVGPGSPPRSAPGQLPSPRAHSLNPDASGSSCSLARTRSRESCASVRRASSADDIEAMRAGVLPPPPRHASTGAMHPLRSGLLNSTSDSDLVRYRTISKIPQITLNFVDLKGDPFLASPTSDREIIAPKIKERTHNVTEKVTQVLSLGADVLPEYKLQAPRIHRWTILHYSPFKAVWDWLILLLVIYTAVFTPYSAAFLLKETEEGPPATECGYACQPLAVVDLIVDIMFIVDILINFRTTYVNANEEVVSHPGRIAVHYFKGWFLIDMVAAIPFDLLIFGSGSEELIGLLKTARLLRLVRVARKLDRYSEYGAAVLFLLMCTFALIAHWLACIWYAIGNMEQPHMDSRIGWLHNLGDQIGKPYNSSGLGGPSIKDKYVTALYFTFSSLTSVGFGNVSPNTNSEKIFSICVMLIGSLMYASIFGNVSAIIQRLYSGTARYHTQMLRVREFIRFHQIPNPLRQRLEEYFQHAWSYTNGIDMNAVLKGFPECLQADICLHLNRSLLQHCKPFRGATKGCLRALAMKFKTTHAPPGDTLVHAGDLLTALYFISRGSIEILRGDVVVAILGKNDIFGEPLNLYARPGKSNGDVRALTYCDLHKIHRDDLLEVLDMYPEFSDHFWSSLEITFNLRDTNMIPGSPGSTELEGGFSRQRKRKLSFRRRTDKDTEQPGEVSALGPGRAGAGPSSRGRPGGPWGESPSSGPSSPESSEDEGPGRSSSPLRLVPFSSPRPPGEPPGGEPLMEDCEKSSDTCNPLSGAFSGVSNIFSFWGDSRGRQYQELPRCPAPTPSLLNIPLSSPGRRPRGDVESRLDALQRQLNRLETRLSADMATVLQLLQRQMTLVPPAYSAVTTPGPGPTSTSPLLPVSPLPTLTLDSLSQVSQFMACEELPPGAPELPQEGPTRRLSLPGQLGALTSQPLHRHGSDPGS

Row | SMILES | hERG current change (%, negative = inhibition) at 10uM
1 | O=C(NCc1cn2ccsc2n1)c1c(F)cccc1Cl | 7.32%
2 | COc1cc(CN2CCN(Cc3ccc(C)cc3)C(CCO)C2)cc(OC)c1O (centres unmarked) | -51.6%
3 | O=C(CN1N=C(c2ccccc2)CCC1=O)NCc1ccco1 | 0.243%
4 | COC(=O)C(Cc1ccccc1)NC(=O)c1cccc(S(=O)(=O)N(C)C)c1 (centres unmarked) | 2.5%
5 | O=C(NCC1CCCCC1)c1cc(S(=O)(=O)N2CCCCC2)ccc1N1CCOCC1 | -7.89%
6 | Cc1ccc(/C=C2\OC(=O)c3ccccc32)cc1 | 14.9%
7 | Cc1cccc(-n2ncc(C#N)c2-n2cccc2)c1 | -5.85%
8 | C(=N\Nc1nc(-c2ccccc2)cs1)/c1cccs1 | 18.5%
9 | COc1ccc2cc(Br)ccc2c1CC(=O)NC(C)(C)C | 17.3%
10 | COc1cc2c(cc1OC)C(C)N(C(=O)C1COc3ccccc3O1)CC2 (centres unmarked) | -35.3%
11 | O=C(NCCCN1CCN(c2cccc(Cl)c2)CC1)c1nc(-c2ccncc2)no1 | -63.2%
12 | C(=N\C(/N=C/c1ccco1)c1ccco1)/c1ccco1 | -5.1%
13 | CC1(C)N([O-])C(c2ccccc2)=C[N+](=O)C1(C)C | 1.38%
14 | CCOc1ccccc1N(C(=O)c1ccccc1Cl)C1=NC(C)(C)CS1 | -2.51%
15 | Cc1csc(NC(=O)CSc2nnc(C)n2Cc2ccco2)n1 | -1.85%
16 | Nn1c(Cc2cccc3ccccc23)nnc1SCC(=O)N1CC(=O)Nc2ccccc21 | 7.01%
17 | O=C(CSc1nc2ccccc2n1CC(=O)N1CCCC1)Nc1ccc2c(c1)OCO2 | -37.7%
18 | CCCCNC(=O)c1cc([N+](=O)[O-])[nH]n1 | 19.1%
19 | O=C(CCNS(=O)(=O)c1ccccc1)Nc1ccccc1 | 17.8%
20 | CNC1=CC(=O)CC(c2ccccc2)C1 (centres unmarked) | -1.58%
21 | CC(C)(C)OC(=O)N1CCN(c2ccc([N+](=O)[O-])cc2)CC1 | -73.3%
22 | Br.c1ccc(CN2CCC(N=C3NN=C(c4ccc5c(c4)OCCO5)CS3)CC2)cc1 | -43.1%

Row | SMILES | hERG current change (%, negative = inhibition) at 10uM
23 | COc1ccccc1C(=O)Nc1ccnn1C1CCN(Cc2csc(C(C)=O)c2)CC1 | -72.9%
24 | Cc1cc(F)ccc1S(=O)(=O)Nc1ccc(C(=O)N2CCCCCC2)cc1 | -27.6%
25 | CC(C)(Oc1ccc(Cl)cc1)C(=O)OCC(=O)N1CCN(c2ccccc2)CC1 | -7.02%
26 | O=C(Nc1ccc(OCC(F)(F)C(F)F)c(C(F)(F)F)c1)c1ccccc1O | 9.65%
27 | Cc1ccc(NC(=S)NCCN2CCOCC2)cc1C | -5.31%
28 | Cc1sc2ncnc(N3CCC(C(=O)NNC(=O)COc4ccccc4Cl)CC3)c2c1C | -38.6%
29 | Cc1cnc(C(=O)N2CCCC(C(=O)c3ccc(C(F)(F)F)cc3)C2)cn1 (centres unmarked) | -17.7%
30 | CCN(CC)S(=O)(=O)c1ccc(C)c(NC(=O)CN2CCN(Cc3ccccc3)CC2)c1.Cl | -69.1%
31 | Cc1ccc(N2CC(C(=O)N3CCN(c4ccccc4)CC3)CC2=O)cc1 (centres unmarked) | -17.6%
32 | C/C(=N\N1CCN(C2c3ccccc3-c3ccccc32)CC1)c1cccnc1 | -2.47%
33 | S=C(NCCc1ccccc1)NCCc1cnc[nH]1 | -4.01%
34 | Cc1ccc2c(c1)nnn2C1CCN(C(=O)C23CC4CC(CC(C4)C2)C3)CC1 | 1.11%
35 | COc1ccccc1C(=O)N1CCN(c2cccc(Cl)c2)CC1 | 0.406%
36 | COc1ccc(CN2CCN(CCc3ccccc3)C(CCO)C2)c(Cl)c1OC (centres unmarked) | -60.1%
37 | O=C(Nc1ccccc1C(F)(F)F)N1CCCCCC1 | 8.71%
38 | Cc1ccc(/C=N/N2CCN(Cc3ccccc3)CC2)s1 | -15.7%
39 | COc1cc2cc(C(C)(C)O)oc(=O)c2cc1OC | 13%
40 | O=C(COc1ccc2c3c(c(=O)oc2c1)CCC3)NC(Cc1ccc(Cl)cc1)C(=O)O (centres unmarked) | 3.55%
41 | COc1cccc(CN2CCN(Cc3cccn3-c3cccnc3)CC2CCO)c1 (centres unmarked) | -71.4%
42 | O=C(c1ccccn1)C1CCCN(Cc2cn[nH]c2-c2cc3ccccc3o2)C1 (centres unmarked) | -70%
43 | COc1ccccc1CN1CC(C(=O)N(C)CCOc2ccccc2)CCC1=O (centres unmarked) | -9.29%
44 | Cc1ccccc1OCCC(=O)OCC(=O)c1c(N)n(CC(C)C)c(=O)n(C)c1=O | -75.2%
